Article PMC4552634, “A New Set of Chemical Starting Points with Plasmodium falciparum Transmission-Blocking Potential for Antimalarial Drug Discovery” (PLoS ONE, 2015)
Where two headings read alike, the source gives them in different places. In all, about 13,000 compounds went through this assay and about 3,200 (25%) showed an effect of 50% or more. Some of the results follow.

Tested on: P. falciparum stage V gametocytes
Parameters: BacTiter-Glo ATP luminescence viability of purified stage V gametocytes in 384-well plates, per cent inhibition versus DMSO
Conditions: 48 h, 5 µM, inhibitor

| Structure (SMILES) | % Inhibition | % Inhibition (% Inhibition) |
| --- | --- | --- |
| Fc1cc(Cl)ccc1Nc1ccnc2cc(-c3ccc(CN4CCNCC4)o3)ccc12 [TCMDC-138394] | 83.09% |  |
| CCCCCN1CCCCC(NS(=O)(=O)c2ccc(C(=O)Nc3ccc(C(F)(F)F)cc3)cc2)C1 (stereo not drawn) [TCMDC-133681] | -39.58% |  |
| Cc1nnsc1C(=O)Nc1ccc(-c2ccc(-c3nc4ccccc4[nH]3)s2)cc1 [TCMDC-137077] | 0.7938% |  |
| Cc1cnc(Nc2ccccc2)nc1NCCC(=O)Nc1ccccc1 [TCMDC-134914] | 19.34% |  |
| Oc1ccc2c(c1NCC1CCCCC1)CCCC2 [TCMDC-138157] | -18.15% |  |
| CC(C)CNCc1ccc(-c2cccc(CN(CCN(C)C)C(=O)NCCc3ccccc3)c2)cc1 [TCMDC-140621] | 102.2% |  |
| COc1ccc2nccc([C@@H](O)CN3CCC(NCc4ccc5c(c4)sc(=O)n5C)CC3)c2c1 [TCMDC-141149] | -6.737% |  |
| COc1cccc(CNC[C@@H](O)[C@H](Cc2ccccc2)NC(=O)c2cc(N3CCCC3=O)c3[nH]cc(C(C)C)c3c2)c1 [TCMDC-132584] | -12.1% |  |
| c1cc(CN2CCN(c3ccncc3)CC2)cc(-c2ccc(-c3nc4ccccc4[nH]3)cc2)c1 [TCMDC-132921] | 36.65% |  |
| Cc1nccn1CCNC(=O)CN1CCC2(CCC1=O)CC(=O)c1ccccc1O2 (centres unmarked) [TCMDC-125379] | -42.89% |  |
| CC(C)CNCc1ccc(-c2ccc(CN(C(=O)NCCc3ccccc3)C3CCN(Cc4ccccc4)CC3)cc2)cc1 [TCMDC-140623] | 92.24% |  |
| Clc1ccc(OCc2ccccc2)c(Cc2ccc(-c3nc4ccncc4[nH]3)o2)c1 [TCMDC-136651] | 10.18% |  |
| Nc1nc(N)c2c(ccc3c2ccn3CC2CC2)n1 [TCMDC-123991] | 40.96% |  |
| COc1cc(OC)cc(-c2nn(-c3ccc([N+](=O)[O-])cc3C#N)c(=S)n2CC2CCCO2)c1 (centres unmarked) [TCMDC-134716] | 96.39% |  |
| CCCNCc1ccc(-c2ccc(CN(CC3CCCO3)C(=O)C3CC(=O)c4ccccc43)cc2)nc1 (stereo not drawn) [TCMDC-141533] | 69.47% |  |
| O=C(c1cc2c(s1)-c1cccc(Cl)c1SC2)N1CCN(c2ccncc2)CC1 [TCMDC-133145] | 30.1% |  |
| Cc1noc(-c2ccccc2)c1CN1CCCC2(CC(C(=O)NCc3cccc(F)c3F)=NO2)C1 (stereo not drawn) [TCMDC-136606] | -21.45% |  |
| Clc1ccc2c(NCc3ccccc3)ccnc2c1 [TCMDC-125506] | -30.27% |  |
| OCCOCCNCc1cccc(C#Cc2cc3ncnc(Nc4ccc(OCc5cccc(F)c5)c(Cl)c4)c3s2)n1 [TCMDC-138843] | -31.63% |  |
| COc1cc(C(=O)N2CCOC(CCN3CCC4c5ccccc5CC43)(c3ccc(Cl)c(Cl)c3)C2)cc(OC)c1OC (centres unmarked) [TCMDC-135567] | -73.24% |  |
| COc1ccc(Nc2ncc3c(-c4cccc(NC(=O)c5ccc(N)cc5)c4)c[nH]c3n2)cc1OC [TCMDC-135250] | -78.65% |  |
| O=C(NCCCCN1CCCC2c3ccc(O)cc3CCC21)c1ccc(-c2ccccc2)cc1 (centres unmarked) [TCMDC-139083] |  | -83.61% |

| Structure (SMILES) | % Inhibition | % Inhibition (% Inhibition) |
| --- | --- | --- |
| Cc1cc(N(C)C)nc(Nc2ccc(NC(=O)c3ccccc3F)cc2)n1 [TCMDC-124725] | 4.015% |  |
| O=C(Nc1ccc(C(F)(F)F)cc1)c1cccc(S(=O)(=O)NC2CCN(CC3CCCCC3)C2)c1 (centres unmarked) [TCMDC-132485] | -55.81% |  |
| Cc1ccc(Cc2cnc(CN3CCCCC3)c(O)c2)cc1 [TCMDC-125485] | 30.78% |  |
| COc1c(C(=O)NC2CCN(Cc3ccccc3)C2)cnc2ccccc12 (centres unmarked) [TCMDC-138996] | -11.57% |  |
| Cc1cc(N[C@@H](CC(C)C)C(=O)NCc2cccc(F)c2)nc(NCCc2ccc(F)cc2)n1 [TCMDC-134792] | 53.15% |  |
| Cc1ccc(C2CCN(CCCCNC(=O)c3ccc(-c4ccc(C#N)cc4)cc3)CC2)c(O)c1 [TCMDC-138658] | -70.86% |  |
| CC(C)(C)c1nn(-c2ccc(Cl)cc2)c2[nH]c(=O)c(CNC3CCCC3)cc12 [TCMDC-123909] | 44.22% |  |
| O=S(=O)(Nc1cccc(CCN2CCC(N3CCCCC3)CC2)c1)c1cccc2cccnc12 [TCMDC-134074] | 50.45% |  |
| CC[C@H](NC(=O)c1c(CN2CCC(N3CCCCC3)CC2)c(-c2ccccc2)nc2cc(O)ccc12)c1ccccc1 [TCMDC-140381] | 13.93% |  |
| COC(=O)c1ccc(CC(C)NCC(O)c2cccc(Cl)c2Cl)cc1 (stereo not drawn) [TCMDC-131483] | 20.31% |  |
| Cc1cc(CNCCCCCNCc2cccc([N+](=O)[O-])c2)ccc1O [TCMDC-140410] | 42.39% |  |
| O=C(C=Cc1ccc(Cl)c(Cl)c1)NC1CCN(CCc2ccccc2)CC1 [TCMDC-134274] | 3.334% |  |
| Cc1cc(C2CCN(CCCCNC(=O)c3ccc(NC(=O)c4ccc(Cl)cc4)cc3)CC2)c(C)cc1OCCN(C)C [TCMDC-138316] | 117.2% |  |
| COc1cc2cc(Cc3cnc(N)nc3N)ccc2c(OC)c1OC [TCMDC-138023] | -6.286% |  |
| COc1ccc(-c2ccc(NC(=O)c3ccc(C#N)cc3)cc2)cc1CN1CCNCC1 [TCMDC-132516] | 43.65% |  |
| Cc1c(S(=O)(=O)Nc2ccc3nccc(N4CC(C)NC(C)C4)c3c2)sc2ccc(Cl)cc12 (stereo not drawn) [TCMDC-139464] | 2.238% |  |
| COc1ccc2nc3cc(Cl)ccc3c(NCc3ccccc3)c2c1.Cl [TCMDC-137663] | -68.8% |  |
| Cc1cc(OCCCN2CCCCC2)ccc1NC(=O)COc1ccc(Cl)cc1C(=O)c1cc(C#N)cc(C(F)(F)F)c1 [TCMDC-134827] | 50% |  |
| Clc1ccc(C2CCN(CCCOc3ccc4c(c3)CCNCC4)CC2)cc1 [TCMDC-141782] | 72% |  |
| COc1ccc(CCCON2C(N)=NC(N)=NC2(C)C)cc1 [TCMDC-131693] | 15.23% |  |
| CCCCCCCCCN1CC[C@@H](CCCc2ccnc3ccc(O)cc23)[C@@H](CC)C1 [TCMDC-131442] | 46.81% |  |
| CN(C)CCOc1cc(NC(=O)Nc2ccc(Cl)cc2C(F)(F)F)ccc1I [TCMDC-139125] | -26.77% |  |
